The list is not random: actives were taken first. Their share in the collection is about 7.3%.
Vaccinia mCherry: vaccinia inhibition (mCherry reporter); Vaccinia virus mCherry reporter infection, fluorescence; Potency, µM (highest dose often 36.5 µM), hits mostly inhibitors; hit rate 0.63% among 310,000; calls by dose curve; tested in A549 cells; also: nearly all actives have a fitted effect of over 35% in size
HCMV inh: blocks human cytomegalovirus replication | activity change, negative = inhibition, % at 57.5 µM | hit rate 4.5% among 410,000 | HFF cells, HCMV-luciferase reporter, 72 h; active compounds read low | AID 1259415; in the data active = activity change below about -60%; inconclusive = no clear call, values can overlap the other calls; inactive = above about -39%
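Compounds were evaluated in HFFs infected with an HCMV luciferase reporter virus (MOI 1 PFU/cell). Luciferase in lysates collected 72 h post infection served as the replication measure.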
HCV inh: inhibitors of hepatitis C virus infection; Huh7.5.1 HCVcc-Cre infection, luciferase reporter, 44 h; Potency, µM (series often up to 41.8 µM), usual class: inhibitors; AID 651820; hit rate 3.4% among 340,000; active = well fitted inhibition curve with a large enough effect; inconclusive = small, poorly fitted or top-dose-only effect, or another doubt; inactive = no such curve, though single readings can be large or run the other way
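Whole-lifecycle infectious HCVcc-Cre system; cells 1,000/well, compound then virus (~0.5 moi) added 4 h after plating, 44 h culture. Luciferase read 15 sec following 15 min substrate incubation, room temp.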
FMDV antiviral: foot and mouth disease virus antiviral activity. AID 1159524. hit rate 1.2% among 410,000. FMDV antiviral cell-based qHTS. Potency, µM (titrated, usually from 57.9 µM), most hits filed as inhibitors; calls by dose curve; tested in HEK293T cells; also: read-out not given here; nearly all actives have a fitted effect of over 45% in size
Vaccinia Venus: inhibitors of vaccinia virus (Venus reporter); Vaccinia virus Venus reporter expression, fluorescence; Potency, µM (highest dose often 36.5 µM), most hits filed as inhibitors; hit rate 0.46% among 330,000; AID 720580; calls by dose curve; tested in A549 cells; also: nearly all actives have a fitted effect of over 30% in size
Hits are given with their value; 0 = inactive; ? = inconclusive; - = not tested or not shown; ! = a repeat was not active; [ ] = dose if it differs, or a comment.

SMILES | Vaccinia mCherry | HCMV inh | HCV inh | FMDV antiviral | Vaccinia Venus
Cn1c(CN2CCCCC2)nc2cc(NC(=O)c3ccc(F)cc3)ccc21 | - | -62 | 10µM | ? | -
COc1ccc(NC(=O)c2ccc(NC(=O)N3CCSc4ncccc43)cc2)cc1 | 0 | 0 | - | ? | 0
CC1CCC(C(C)C)C(OCC(O)CNC(C)(C)C)C1 (stereo unspecified) | 0 | -75.8 | 0 | 0 | 0
Cc1cccc(NC(=O)Nc2cccc(C#N)c2)n1 | 0 | 0 | ? | 0 | 0
COc1ccccc1CNC(=O)C/C(C)=N/NC(=O)Cc1ccccc1 | - | 0 | 0 | 0 | -
CCOc1ccc(Nc2nc(N)c([N+](=O)[O-])c(NCc3ccccc3)n2)cc1 | 0[7.34 µM] | 0 | 0 | 0 | 0[7.34 µM]
O=C(CSc1cn(CCNC(=O)c2ccccc2F)c2ccccc12)Nc1ccc2c(c1)OCCO2 | 0 | 0 | - | 0 | 0
Nc1c(C(=O)NCCC2=CCCCC2)sc2ccc(S(=O)(=O)N3CCCCC3)cc12 | - | 0 | 0 | 0 | -
CCOC(=O)[C@H]1[C@H]2COc3ccc(OC)cc3[C@@H]2N2C(=O)c3cc(C)ccc3NC(=O)[C@@]12C | 0 | -62 | 0 | 0 | 0
O=C(NC(=C(Cl)Cl)S(=O)(=O)c1ccc(Cl)cc1)c1ccccc1 | - | ? | ? | 28µM | -
O=c1c2ccccc2nc(/C=C/c2c[nH]c3ccccc23)n1CCO | ? | 0 | ? | 0 | 0
O=c1cc2c(nn1Cc1cccc([N+](=O)[O-])c1)-c1ccccc1CC2 | - | 0 | 12.6µM | 0 | -
Cc1ccc(C(=O)c2cn(Cc3cccc(C)c3)c3nc(C)ccc3c2=O)cc1 | 0 | 0 | - | 0 | 0
CCC1(C2CCN(Cc3c(C)[nH]c4ccccc34)CC2)NC(=O)N(Cc2ccc3c(c2)OCO3)C1=O (stereo unspecified) | 0 | - | - | 0 | 0
COc1ccc(NC(=O)c2sc3ncnc(N4CCN(c5ccccn5)CC4)c3c2C)cc1Cl | - | ? | 6.31µM | ? | -
Cc1ccc(NC(=O)N(Cc2ccc3c(c2)OCO3)C2CCN(Cc3ccccc3)CC2)cc1Cl | ? | -71 | - | 0 | ?
COc1ccc(C)cc1NC(=O)c1cc2c(=O)n(Cc3cccnc3)ccc2nc1C | 0 | 0 | - | 0 | 0
COC(=O)c1ccc(COc2ccccc2/C=C(\C#N)C(=O)Nc2ccccc2C)cc1 | 0 | 0 | 0 | 0 | 0
CC1CCC(C(C)C)C(OC(=O)Cn2c(-c3ccccc3)[n+](C)c3ccccc32)C1 (stereo unspecified) | ? | -100 | ? | 13µM | ?
COCCNC(=O)CSc1nnc(-c2ccc(OC)c(OC)c2)c(-c2ccc(OC)c(OC)c2)n1 | 0 | 0 | - | 0 | 0
CCCC(=O)N1CC2(CCN(C)CC2)c2c(n(C)c3cc(OC)ccc23)[C@H]1CO | - | 0 | - | - | -
CCNC(=O)COc1ccc(/C=C2\COc3ccccc3C2=O)cc1OC | 0 | 0 | ? | 28µM | 0
CC(C)COc1ccc(C(=O)Nc2onc3c2CCCC3)cc1 | 0 | 0 | - | 0 | 0
O=[N+]([O-])c1cc2c(ccc3occc32)o1 | - | -72.8 | - | - | -
Cc1nnc(NC(=O)CSCc2cc(=O)c3ccccc3[nH]2)s1 | 0 | 0 | - | 0 | 0
SMILES | Vaccinia mCherry | HCMV inh | HCV inh | FMDV antiviral | Vaccinia Venus
Cc1nc(CC(=O)Nc2cccc(C)c2C)cs1 | 0 | ? | - | 0 | 0
Cc1cccc(NC(=O)c2ccc(-c3nc(CSc4ccccc4)c(C)o3)cc2)c1C | ? | 0 | - | ? | 0
N#Cc1c(Cl)nsc1NN | 0 | -104 | 0 | 0 | 0
CCCN1C(=O)C(Cc2nc3ccccc3c(=O)n2CC)c2cc(Br)ccc21 (stereo unspecified) | 0[7.34 µM] | -73 | - | 0 | 0[7.34 µM]
O=C(c1ccc(Cl)cc1)n1nc(-c2ccco2)nc1NCc1cccs1 | 0 | 0 | - | 0 | 0
CCc1ccc(-c2nc(CSCC(=O)N3CCN(c4ncccn4)CC3)c(C)o2)cc1 | ? | ? | ? | 22µM | ?
Cc1nc(N2CCN(c3ccccn3)CC2)c2c(C)c(C(=O)Nc3ccc(F)cc3Cl)sc2n1 | - | ? | ? | 11.2µM | -
CCCC(c1nnnn1Cc1ccc(OC)cc1)N1CCN(c2ccccc2OC)CC1 (stereo unspecified) | - | 0 | ? | 35µM | 0
COc1ccc(CCN(C)Cc2ccc(C(=O)Nc3ccccc3)cc2)cc1OC | 0 | -73 | 10µM | 0 | 0
O=C(NCCn1cc(SCc2ccc(F)cc2)c2ccccc21)c1ccccc1F | ? | - | ? | 28.2µM | 0
CCOc1ccccc1N(CC(=O)N1CCC(C(N)=O)CC1)S(=O)(=O)c1ccc(SC)cc1 | 0 | -70 | 0 | 0 | 0
Cc1cc2c(cc(C(=O)OC(C(=O)NC3CCCCC3)C(C)C)n2C)o1 (stereo unspecified) | - | ? | 15.8µM | 0 | -
Cc1ccc(-n2[nH]c(C)c(C=Nc3ccc4[nH]c(=O)[nH]c4c3)c2=O)cc1 | ? | 0 | 0 | 32µM | ?
CC(C)(C)NC(=O)N1c2ccccc2Sc2ccccc21 | - | -60 | 0 | 0 | -
O=C1[C@@H](Oc2ccccc2)[C@@H](c2cccnc2)N1c1ccccc1 | 0 | 0 | 35µM | 0 | 0
O=C1COc2ccc(-c3csc(NCCc4ccccc4)n3)cc2N1 | 0 | 0 | ? | 39.8µM | 0
COCCCNC(=O)c1ccc2c(=O)n(Cc3ccc(Cl)cc3)c(=S)[nH]c2c1 | - | 0 | 0 | 0 | -
CC(C)N(C(=O)[C@H]1C[C@H](CC(=O)NCCC2=CCCCC2)C(=O)N2CCc3c([nH]c4ccc(Cl)cc34)[C@]12C)C(C)C | ? | -91 | 0 | ? | 16µM
Cc1cc(NC(=O)C2CCN(S(=O)(=O)c3cccc4nsnc34)CC2)ccc1Br | 0 | ? | - | 0 | 0
COc1ccc(CCNC(=O)C(=O)NCC(c2cccs2)S(=O)(=O)c2ccc(C)cc2)cc1 (stereo unspecified) | 0 | 0 | - | 20µM | 0
NC(=O)c1ccccc1NC(=O)c1ccccc1Cl | 0 | 0 | 0 | 0 | 0
COc1cccc(OC)c1C(=O)OCC(=O)N1CCC(Cc2ccccc2)CC1 | 0 | -99.5 | 0 | 0 | 0
COc1cc(NC(=O)Cn2c(=O)oc3cc(S(=O)(=O)N4CCCCCC4)ccc32)cc(OC)c1 | 0 | 0 | - | 0 | 0
CCC1C(=O)NCCN1Cc1ccc2c(c1)CN(Cc1cccn1-c1ccc(Cl)cn1)CCO2 (stereo unspecified) | 0 | - | - | 0 | 0
O=C(CSc1ncnc2c1oc1ccccc12)N1CCN(c2ccccc2)CC1 | - | 0 | 0 | 0 | -
